We go through 40 compounds from the supplement of paper PMC10811239.

Structures can show the parent of a compound that is named as a salt.

In this assay the test system is LEGO organoid PT (PTEN-/-; TP53-/-). The assay is described as follows: bioluminescence (viable cell) signal fold change after vs before treatment, normalised to DMSO (ratio); higher = more tumour cell growth / less inhibition. Conditions: 10 µM; treatment time 6 days. The procedure:
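Luc2-labelled iPSC-derived glioblastoma-like organoids (LEGOs, genotypes PT = PTEN-/-;TP53-/-, PTCC = plus CDKN2A/B-/-, PTN = plus NF1-/-) were treated with 10 uM drug for 6 days (applied every other day) at 37 C. Bioluminescence imaging was done before treatment and 2 days after the last dose. BLI signals were normalised to the DMSO control on the same day and then to the pre-treatment signal (N=3).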
On to `C[C@]12C=CC(=O)C=C1CC[C@@H]1[C@@H]2C(=O)C[C@@]2(C)[C@H]1CC[C@]2(O)C(=O)CO` [Prednisone], for which the bioluminescence is 1.13. For the compound `C[N+](C)(C)CCO.[Cl-]` [Choline chloride], the bioluminescence turned out to be 1.48. For `CC/C(=C(/CC)c1ccc(O)cc1)c1ccc(O)cc1` [Diethylstilbestrol] the value was 1.01; for `Cc1oncc1C(=O)Nc1ccc(C(F)(F)F)cc1` [Leflunomide], 2.01; for `CC(=O)[C@H]1CC[C@H]2[C@@H]3CCC4=CC(=O)CC[C@]4(C)[C@H]3CC[C@]12C` [Progesterone], 0.82. Regarding `CN(C)CCC=C1c2ccccc2COc2ccccc21.Cl` [Doxepin hydrochloride], the bioluminescence worked out at 1.71. For `C[C@@H](c1ncncc1F)[C@](O)(Cn1cncn1)c1ccc(F)cc1F` [Voriconazole] the value was 0.515. For `COc1cc2c(cc1OC)C(=O)C(CC1CCN(Cc3ccccc3)CC1)C2` (stereo not given) [Donepezil] the value was 0.84. For `COc1cc2ncnc(Nc3ccc(F)c(Cl)c3)c2cc1NC(=O)/C=C/CN1CCCCC1` [Dacomitinib] the value was 0.37; for `Cl.Clc1cccc(Cl)c1NC1=NCCN1` [Clonidine hydrochloride], 1.1. Regarding `Clc1ccc(COC(Cn2ccnc2)c2ccc(Cl)cc2Cl)c(Cl)c1.O=[N+]([O-])O` (stereo not given) [Miconazole nitrate], the bioluminescence is 0.225. Consider `COCCOC(=O)C1=C(C)NC(C)=C(C(=O)OC(C)C)C1c1cccc([N+](=O)[O-])c1` (stereo not given) [Nimodipine], for which the bioluminescence is 1.49. For `Nc1nc(NC2CC2)c2ncn([C@H]3C=C[C@@H](CO)C3)c2n1.Nc1nc(NC2CC2)c2ncn([C@H]3C=C[C@@H](CO)C3)c2n1.O=S(=O)(O)O` [Abacavir sulfate] the value was 0.703; for `Cc1ccccc1C(OCCN(C)C)c1ccccc1.O=C(O)CC(O)(CC(=O)O)C(=O)O` (stereo not given) [Orphenadrine Citrate], 0.847.

As to `Cl.O=C1CN2Cc3c(ccc(Cl)c3Cl)NC2=N1` [Anagrelide hydrochloride], the bioluminescence worked out at 1.02. For `CCCCS(=O)(=O)N[C@@H](Cc1ccc(OCCCCC2CCNCC2)cc1)C(=O)O` [Tirofiban] the value was 0.741; for `Nc1nc(=O)c2c(CCc3ccc(C(=O)N[C@@H](CCC(=O)[O-])C(=O)[O-])cc3)c[nH]c2[nH]1.Nc1nc(=O)c2c(CCc3ccc(C(=O)N[C@@H](CCC(=O)[O-])C(=O)[O-])cc3)c[nH]c2[nH]1.O.O.O.O.O.[Na+].[Na+].[Na+].[Na+]` [Pemetrexed Disodium Hydrate], 1.33; for `C[C@H]1C[C@@H]2[C@H]([C@@H](O)C[C@@]3(C)[C@H]2CC[C@]3(O)C(=O)CO)[C@@]2(C)C=CC(=O)C=C12` [Methylprednisolone], 1.3.

Regarding `NC(=O)c1cn(Cc2c(F)cccc2F)nn1` [Rufinamide], the bioluminescence was determined as 0.54. For the compound `CSCC[C@@H](N)C(=O)O` [Methionine], the bioluminescence amounted to 1.1. As for `O=C1[N-]C(=O)C(c2ccccc2)(c2ccccc2)N1.[Na+]` [Phenytoin sodium], the bioluminescence was 0.855.

For `CCCCCCCCc1ccc(CCC(N)(CO)CO)cc1.Cl` [Fingolimod hydrochloride], the bioluminescence is 1.07. `CN1C(C(=O)Nc2ccccn2)=C(O)c2ccccc2S1(=O)=O` [Piroxicam]: the bioluminescence was 1.07.

For the compound `CCN(CC)C(=O)[C@]1(c2ccccc2)C[C@@H]1CN.Cl` [Milnacipran hydrochloride], the bioluminescence was found to be 1.54.

On to `COc1c(N2CCNC(C)C2)c(F)cc2c(=O)c(C(=O)O)cn(C3CC3)c12` (stereo not given) [Gatifloxacin], for which the bioluminescence is 1.66. The value for `CC(C)(Sc1cc(C(C)(C)C)c(O)c(C(C)(C)C)c1)Sc1cc(C(C)(C)C)c(O)c(C(C)(C)C)c1` [Probucol] was 0.49. The value for `CCc1cc2c(cc1N1CCC(N3CCOCC3)CC1)C(C)(C)c1[nH]c3cc(C#N)ccc3c1C2=O` [Alectinib] was 1.13; that for `CCOC(=O)C1=C(C)NC(C)=C(C(=O)OC)C1c1cccc(Cl)c1Cl` (stereo not given) [Felodipine] was 1.06.

`COc1cccc2c1C(=O)c1c(O)c3c(c(O)c1C2=O)C[C@@](O)(C(=O)CO)C[C@@H]3O[C@H]1C[C@H](N)[C@@H](O)[C@H](C)O1.Cl` [Epirubicin hydrochloride]: the bioluminescence turned out to be 0.

Regarding `CS(=O)(=O)CCNCc1ccc(-c2ccc3ncnc(Nc4ccc(OCc5cccc(F)c5)c(Cl)c4)c3c2)o1.Cc1ccc(S(=O)(=O)O)cc1.Cc1ccc(S(=O)(=O)O)cc1` [Lapatinib Ditosylate], the bioluminescence turned out to be 1.34.

In the case of `NC(=O)OCC(COC(N)=O)c1ccccc1` [Felbamate], the bioluminescence came out at 0.699. For `Cc1c(C)c2c(c(C)c1O)CC[C@@](C)(CCC[C@H](C)CCC[C@H](C)CCCC(C)C)O2` [α-Vitamin E] the value was 1.31. For `CCOc1nc2cccc(C(=O)OC(C)OC(=O)OC3CCCCC3)c2n1Cc1ccc(-c2ccccc2-c2nn[nH]n2)cc1` (stereo not given) [Candesartan Cilexetil] the value was 1.14. The value for `NC(=O)N1c2ccccc2C=Cc2ccccc21` [Carbamazepine] was 0.803; that for `COC(=O)/C=C/C(=O)OC` [Dimethyl fumarate] was 0.759.

`COc1ccccc1Oc1c(NS(=O)(=O)c2ccc(C(C)(C)C)cc2)nc(-c2ncccn2)nc1OCCO` [Bosentan]: the bioluminescence was 0.81. For `CCc1nn(CCCN2CCN(c3cccc(Cl)c3)CC2)c(=O)n1CCOc1ccccc1.Cl` [Nefazodone hydrochloride] the value was 1.4; for `C=CC(=O)Nc1cc(Nc2nccc(-c3cn(C)c4ccccc34)n2)c(OC)cc1N(C)CCN(C)C` [Osimertinib], 0.644; for `Nc1ccn([C@@H]2O[C@H](CO)[C@@H](O)[C@@H]2O)c(=O)n1` [Cytarabine], 1.82. With `N[C@H]1CONC1=O` [L-Cycloserine], the bioluminescence worked out at 0.758.
